Reference: PubChem BioAssay (EPA / NIEHS)
Inconclusive results are not listed. The source made the active and inactive calls. The calls were made as follows, unless noted: active = hit-call score of the fitted dose curve at least 0.9, where 1 is the maximum; inconclusive = response in the unintended direction; inactive = score below 0.9.

Read-out: UDP glucuronosyltransferase (UGT1A6), UGT1A6 (gene 54578)
Assay: LTEA_HepaRG_UGT1A6: Life Technologies and Expression Analysis (LTEA) Assay for UDP glucuronosyltransferase (UGT1A6) using HepaRG (AID 2283539; active = hit-call score of the fitted dose curve at least 0.9, where 1 is the maximum; inactive = score below 0.9)
Conditions: mRNA level, 48 h; actives raise or lower the signal
Summary of the method: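 Measures mRNA change in HepaRG hepatic cells exposed 48 h to chemicals (eight-point, maximum 100 uM, 0.5% DMSO vehicle) in serum-free induction medium. Expression normalized to endogenous controls; DMSO served as negative control and baseline.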
For Oc1cc(Cl)c(Cl)cc1Cl, the outcome was “inactive”. With Oc1c(Cl)cc(Cl)cc1Cl the outcome was “inactive”. For O=C(N[C@H]1CN2CCC1CC2)c1ccc2c(c1)OCCO2, the outcome was “inactive”. With COc1ccccc1N the outcome was “inactive”. For Clc1cccc(Cl)c1, the outcome was “inactive”. For N#Cc1cccnc1, the outcome was “inactive”. In the case of CC(C)O.CC(C)O.OCCN(CCO)CCO.OCCN(CCO)CCO.[Ti], the outcome is reported as “inactive”. In the case of OCCN(CCO)CCO, the outcome is reported as “inactive”. With O=C(O)C1(c2ccc3c(c2)OC[C@H](Cc2ccc(-c4ccccc4)cc2)[C@H]3O)CCCC1 the outcome was “inactive”. In the case of CN(C)C(=S)S, the outcome is reported as “inactive”. For Cc1cc(C)cc(C)c1, the outcome was “inactive”. For Clc1cccc(Cl)c1Cl, the outcome was “inactive”. For CC(C)(C)c1ccccc1O, the outcome was “inactive”. With CCCCCCCCCCCCc1cccc(S(=O)(=O)O)c1 the outcome was “inactive”.

Read-out: not listed separately
Assay: LTEA_HepaRG_LDH_cytotoxicity: Cytotoxicity Assessment in the Life Technologies and Expression Analysis (LTEA) Assay (AID 2283563);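 as to AC50: LDH activity released into spent culture medium as a marker of cell death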
Conditions: not given
Summary of the method: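 Spent-medium LDH after 48 h chemical exposure of HepaRG cells in serum-free induction medium; eight concentrations, half-log dilutions from 100 uM, duplicate wells, fitted upward relative to 0.5% DMSO.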
With Oc1cc(Cl)c(Cl)cc1Cl the AC50 was 84.8 µM (active). In the case of O=C(N[C@H]1CN2CCC1CC2)c1ccc2c(c1)OCCO2, the outcome is reported as “inactive”. In the case of COc1ccccc1N, the outcome is reported as “inactive”. In the case of Clc1cccc(Cl)c1, the outcome is reported as “inactive”. For N#Cc1cccnc1, the outcome was “inactive”. For OCCN(CCO)CCO, the outcome was “inactive”. In the case of O=C(O)C1(c2ccc3c(c2)OC[C@H](Cc2ccc(-c4ccccc4)cc2)[C@H]3O)CCCC1, the AC50 is reported as 77.6 µM (active). In the case of CN(C)C(=S)S, the outcome is reported as “inactive”. With Cc1cc(C)cc(C)c1 the outcome was “inactive”. In the case of Clc1cccc(Cl)c1Cl, the outcome is reported as “inactive”. In the case of CC(C)(C)c1ccccc1O, the outcome is reported as “inactive”. In the case of CCCCCCCCCCCCc1cccc(S(=O)(=O)O)c1, the outcome is reported as “inactive”.

Test system: not listed separately
Assay: ATG_XTT_Cytotoxicity: Cytotoxicity Assessment in the Attagene TRANS-FACTORIAL HepG2 Assay (AID 2283584);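 as to AC50: XTT signal for cell number as viability in transfected HepG2 cells; cells exposed to compound for 24 h before reading; active means loss of viability signal versus DMSO baseline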
Conditions: not given
Summary of the method: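 24 h chemical exposure of reporter-transfected HepG2; XTT signal loss vs DMSO indicates cytotoxicity.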
For C[As+](C)(C)CC(=O)[O-], the outcome was “inactive”. In the case of C[N+](C)(C)Cc1ccccc1, the outcome is reported as “inactive”. For CC(C)(COCC1CO1)COCC1CO1 (configuration not stated), the outcome was “inactive”. For Oc1cc(Cl)c(Cl)cc1Cl, the outcome was “inactive”. In the case of CC1(C)COP(Oc2ccccc2)OC1, the outcome is reported as “inactive”. For ClCc1ccccc1CCl, the outcome was “inactive”. For CC(C)N(C(=O)CCl)c1ccccc1, the AC50 was 31.2 µM (active). In the case of CN(C)CCN(C)C, the outcome is reported as “inactive”. For COc1ccccc1N, the outcome was “inactive”. With Cc1cc(Cl)ccc1N the outcome was “inactive”. With N#Cc1cccnc1 the outcome was “inactive”. In the case of CC(C)O.CC(C)O.OCCN(CCO)CCO.OCCN(CCO)CCO.[Ti], the outcome is reported as “inactive”. For OCCN(CCO)CCO, the outcome was “inactive”. With c1cc[c]([Sb]([c]2ccccc2)[c]2ccccc2)cc1 the outcome was “inactive”. With CN(C)C(=S)S the outcome was “inactive”. In the case of c1ccc2sc(SNC3CCCCC3)nc2c1, the outcome is reported as “inactive”. In the case of O=S(=O)(C(Cl)(Cl)Cl)C(Cl)(Cl)Cl, the AC50 is reported as 36.7 µM (active). With Cc1cc(C)cc(C)c1 the outcome was “inactive”. For CC(c1ccccc1)(c1ccc(O)cc1)c1ccc(O)cc1, the AC50 was 40.4 µM (active). For COc1ccc([N+](=O)[O-])cc1O, the outcome was “inactive”. In the case of Nc1ccc(N)cc1, the outcome is reported as “inactive”. For CCOC(=O)c1ccccc1S(=O)(=O)NC(=O)Nc1nc(Cl)cc(OC)n1, the outcome was “inactive”. With CC(C)(C)c1ccccc1O the outcome was “inactive”. For CNC(=O)N(C)c1nc2ccccc2s1, the outcome was “inactive”. In the case of CCCCCCCCCCCCc1cccc(S(=O)(=O)O)c1, the AC50 is reported as 139 µM (active). In the case of BrCC(Br)c1ccccc1 (configuration not stated), the outcome is reported as “inactive”. For CCOP(=S)(OCC)SCS(=O)(=O)C(C)(C)C, the outcome was “inactive”. In the case of O=c1[nH]c(=O)n(Cl)c(=O)n1Cl, the outcome is reported as “inactive”. In the case of CC(C)(c1ccc(O)c(-c2ccccc2)c1)c1ccc(O)c(-c2ccccc2)c1, the AC50 is reported as 22.2 µM (active). In the case of ClCCN1CCOCC1, the outcome is reported as “inactive”.

Test system: not listed separately
Assay: Tanguay_ZF_120hpf_MORT_legacy: (Legacy) Oregon State University Tanguay Lab 120 Hour Post-fertilization zebrafish Assay for Mortality (AID 2283633);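 as to AC50: fitted as increase in binary mortality versus DMSO negative control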
Conditions: not given
Summary of the method: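 Single dechorionated Tropical 5D embryos were held with test chemical (0.64% DMSO final) from 6 to 120 hpf at 28C under foil. Deaths at 24 or 120 hpf were recorded as binary calls, analysed for increase over DMSO controls.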
For Oc1cc(Cl)c(Cl)cc1Cl, the AC50 was 24.9 µM (active). For Oc1c(Cl)cc(Cl)cc1Cl, the AC50 was 24.9 µM (active). With O=C(N[C@H]1CN2CCC1CC2)c1ccc2c(c1)OCCO2 the outcome was “inactive”. For COc1ccccc1N, the outcome was “inactive”. For Clc1cccc(Cl)c1, the outcome was “inactive”. In the case of N#Cc1cccnc1, the outcome is reported as “inactive”. In the case of CC(C)O.CC(C)O.OCCN(CCO)CCO.OCCN(CCO)CCO.[Ti], the outcome is reported as “inactive”. With OCCN(CCO)CCO the outcome was “inactive”. In the case of O=C(O)C1(c2ccc3c(c2)OC[C@H](Cc2ccc(-c4ccccc4)cc2)[C@H]3O)CCCC1, the outcome is reported as “inactive”. In the case of CN(C)C(=S)S, the outcome is reported as “inactive”. For Cc1cc(C)cc(C)c1, the outcome was “inactive”. For Clc1cccc(Cl)c1Cl, the outcome was “inactive”. For CC(C)(C)c1ccccc1O, the outcome was “inactive”. For CCCCCCCCCCCCc1cccc(S(=O)(=O)O)c1, the outcome was “inactive”.

Test system: not listed separately
Assay: Tanguay_ZF_120hpf_YSE_legacy: (Legacy) Oregon State University Tanguay Lab 120 Hour Post-fertilization zebrafish Assay for Yolk Sac Edema (AID 2283634);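 as to AC50: actives raise the incidence of yolk sac edema above the DMSO baseline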
Conditions: not given
Summary of the method: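 Single dechorionated embryos were held in sealed plates at 28C with test chemical (0.64% DMSO final) from 6 hpf until 120 hpf. Edema of the yolk sac was then recorded as a binary endpoint; non-mortality endpoints were skipped for dead embryos.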
For Oc1cc(Cl)c(Cl)cc1Cl, the outcome was “inactive”. With Oc1c(Cl)cc(Cl)cc1Cl the outcome was “inactive”. In the case of O=C(N[C@H]1CN2CCC1CC2)c1ccc2c(c1)OCCO2, the outcome is reported as “inactive”. In the case of COc1ccccc1N, the outcome is reported as “inactive”. For Clc1cccc(Cl)c1, the outcome was “inactive”. With N#Cc1cccnc1 the outcome was “inactive”. For OCCN(CCO)CCO, the outcome was “inactive”. For O=C(O)C1(c2ccc3c(c2)OC[C@H](Cc2ccc(-c4ccccc4)cc2)[C@H]3O)CCCC1, the outcome was “inactive”. For CN(C)C(=S)S, the AC50 was 8.26 µM (active). With Cc1cc(C)cc(C)c1 the outcome was “inactive”. In the case of Clc1cccc(Cl)c1Cl, the outcome is reported as “inactive”. In the case of CC(C)(C)c1ccccc1O, the outcome is reported as “inactive”. With CCCCCCCCCCCCc1cccc(S(=O)(=O)O)c1 the outcome was “inactive”.

Test system: not listed separately
Assay: Tanguay_ZF_120hpf_AXIS_legacy: (Legacy) Oregon State University Tanguay Lab 120 Hour Post-fertilization zebrafish Assay for Body Axis Malformation (AID 2283635);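 as to AC50: potency for an increased fraction of larvae scored with body axis malformation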
Conditions: not given
Summary of the method: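 Each dechorionated embryo was exposed alone from 6 hpf, with DMSO at 0.64% (vol/vol) and trimethyltin chloride 5 uM as positive control. Axis malformation was recorded at 120 hpf unless the embryo had died.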
For Oc1cc(Cl)c(Cl)cc1Cl, the outcome was “inactive”. In the case of Oc1c(Cl)cc(Cl)cc1Cl, the outcome is reported as “inactive”. With O=C(N[C@H]1CN2CCC1CC2)c1ccc2c(c1)OCCO2 the outcome was “inactive”. In the case of COc1ccccc1N, the outcome is reported as “inactive”. For Clc1cccc(Cl)c1, the outcome was “inactive”. With N#Cc1cccnc1 the outcome was “inactive”. For CC(C)O.CC(C)O.OCCN(CCO)CCO.OCCN(CCO)CCO.[Ti], the outcome was “inactive”. With OCCN(CCO)CCO the outcome was “inactive”. In the case of O=C(O)C1(c2ccc3c(c2)OC[C@H](Cc2ccc(-c4ccccc4)cc2)[C@H]3O)CCCC1, the outcome is reported as “inactive”. In the case of CN(C)C(=S)S, the AC50 is reported as 0.946 µM (active). With Cc1cc(C)cc(C)c1 the outcome was “inactive”. With Clc1cccc(Cl)c1Cl the outcome was “inactive”. With CC(C)(C)c1ccccc1O the outcome was “inactive”. For CCCCCCCCCCCCc1cccc(S(=O)(=O)O)c1, the outcome was “inactive”.
